Shown are actives, neighbours in structure and some others; about 18% of the full set was active somewhere.
HepG2 tox = HepG2 cytotoxicity, counter-screen for TGF-b inhibitors | HepG2 CAGA-GFP viability, ATP luminescence, 18 h | Potency, µM (highest dose often 46.1 µM), inactives show at the highest dose activity change, negative = cytotoxicity, most hits filed as cytotoxic | 410,000 compounds, 0.76% hits | AID 588856; also: potency is read from the fitted curve at half-maximal effect
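CellTiter-Glo luminescence gave cytotoxicity after 18 hours at 37 degrees C. The cells were HepG2 CAGA-GFP in 1% FBS DMEM, stimulated with 500 pg/mL TGF-beta after compound addition. %Activity was normalised to no-cell wells (complete cell-killing) and DMSO (no toxicity), and curves were fitted and classified.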
TDP1 block = inhibitors of human tyrosyl-DNA phosphodiesterase TDP1. Q9NUW8. recombinant TDP1, AlphaScreen DNA substrate cleavage. Potency, µM (series often up to 130 µM), inactives show at the top dose activity change, negative = inhibition, actives largely listed as inhibitors. 350,000 compounds, 0.28% hits; also: potency is read from the fitted curve at half-maximal effect; % is scaled to controls: 0 for no effect and ±100 for the full control effect; nearly all actives have a fitted effect of over 40% in size
Target sequence (Q9NUW8 whole entry, looked up): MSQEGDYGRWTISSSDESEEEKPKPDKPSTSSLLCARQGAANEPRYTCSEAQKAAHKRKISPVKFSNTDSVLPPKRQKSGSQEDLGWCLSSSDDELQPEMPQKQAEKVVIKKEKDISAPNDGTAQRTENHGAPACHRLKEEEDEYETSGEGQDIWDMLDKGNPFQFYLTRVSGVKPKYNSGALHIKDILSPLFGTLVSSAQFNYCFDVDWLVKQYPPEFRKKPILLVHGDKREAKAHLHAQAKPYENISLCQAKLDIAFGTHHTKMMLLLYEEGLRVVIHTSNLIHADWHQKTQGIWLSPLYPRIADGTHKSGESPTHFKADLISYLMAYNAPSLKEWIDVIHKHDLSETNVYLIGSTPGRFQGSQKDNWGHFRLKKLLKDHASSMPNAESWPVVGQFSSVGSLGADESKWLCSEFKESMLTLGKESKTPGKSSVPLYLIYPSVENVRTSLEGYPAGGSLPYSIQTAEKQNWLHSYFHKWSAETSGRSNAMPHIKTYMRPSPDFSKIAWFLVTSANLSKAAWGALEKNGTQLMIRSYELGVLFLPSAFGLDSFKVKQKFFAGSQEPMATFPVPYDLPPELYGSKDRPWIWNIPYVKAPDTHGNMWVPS
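Tdp1 1 nM final; 15 min RT w/ cpd; substrate 15 nM, 5 min; beads 10 ug/ml, 10 min; AlphaScreen read. Neg ctrl: no enzyme.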
DT40 TDP1 CPT = DT40-hTDP1 cell growth loss with CPT. chicken DT40 Tdp1-/-;hTDP1 cells + 20 nM CPT, ATP luminescence, 48 h. Potency, µM (top dose mostly 46.2 µM), without a hit: top-dose activity change, negative = growth inhibition, hits mostly inhibitors. 420,000 compounds, 12% hits. AID 686979; also: potency is read from the fitted curve at half-maximal effect; % is scaled to controls: 0 for no effect and ±100 for the full control effect; nearly all actives have a fitted effect of over 55% in size
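Cell growth measured by CellTiter-Glo luminescence after a minimum 48 h, 37 C compound exposure with 20 nM CPT in Tdp1-knockout DT40 cells stably expressing hTDP1, seeded 400/well; qHTS titration format.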
IL-1B inflam inh = inflammasome signaling inhibition, IL-1 beta readout | activity change, % at 57.5 µM | THP-1 LPS/ATP IL-1B secretion, AlphaLISA, 16 h; hits give low values | 360,000 compounds, 4.7% hits; in the data active = activity change below about -50%; inconclusive = mostly about -30% to -49%; also: % is scaled to controls: 0 for no effect and ±100 for the full control effect
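THP-1 cells pretreated 1 hr with compounds (up to 57.5 uM final), then stimulated with LPS (250 ng/mL final) plus ATP (1.25 mM final); secreted IL-1B measured by AlphaLISA after 16 hr, decreased signal indicating inhibition.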
TGFb SMAD3 inh = blocks TGF-b signaling | HepG2 CAGA-GFP TGF-b/SMAD3 reporter, GFP fluorescence, 18 h; TGF-beta stimulated, 500 pg/mL final | Potency, µM (series often up to 46.1 µM), for inactives: top-dose activity, negative = inhibition, hits mostly inhibitors | 410,000 compounds, 1.2% hits | AID 588855; also: potency is read from the fitted curve at half-maximal effect; % is scaled to controls: 0 for no effect and ±100 for the full control effect; nearly all actives have a fitted effect of over 65% in size
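Inhibition of TGF-beta-driven CAGA-GFP reporter expression in HEPG2 cells is measured by cellular GFP fluorescence after 18 h stimulation with 500 pg/mL recombinant TGF-beta in 1% FBS medium at 37 degrees C.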
TDP1 cell noCPT = qHTS for Inhibitors of human tyrosyl-DNA phosphodiesterase 1 (TDP1): qHTS in cells in absence of CPT; Potency, µM (top dose mostly 46.2 µM), for inactives: at the top dose activity change, negative = growth inhibition, hits mostly inhibitors; 420,000 compounds, 15% hits; AID 686978, 2013; DT40 Tdp1-/- hTDP1 cells, no CPT, ATP luminescence, 48 h; also: potency is read from the fitted curve at half-maximal effect; % is scaled to controls: 0 for no effect and ±100 for the full control effect; nearly all actives have a fitted effect of over 55% in size
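Cells were dispensed at 400 per well, compounds added by pin tool, plates incubated ≥48 hr at 37 °C, then CellTiter-Glo added for 30 min at room temperature before luminescence reading. Line: DT40 Tdp1-/- complemented with hTDP1; camptothecin omitted.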
* = called active by the depositor; u = inconclusive; x = no result shown; ! = not active in a repeat; [ ] = remark or other dose. Unless noted, calls follow the shape of the dose curve; as a rule, active = well fitted curve in the direction sought with a large enough effect; inconclusive = small, poorly fitted or top-dose-only effect, or another doubt; inactive = no such curve, though single readings can be large; an effect the other way counts as inactive or inconclusive.

SMILES | HepG2 tox | TDP1 block | DT40 TDP1 CPT | IL-1B inflam inh | TGFb SMAD3 inh | TDP1 cell noCPT
c1ccc(CNc2ncnc3scc(-c4cccs4)c23)nc1 | -17% | 0% | 10µM* | u | u | 9.2µM*
CCC(CC)C(=O)N(C)c1c(C)nc2c(OCC=C(C)C)cccn12 | -5% | x | 13µM* | 85 | -11% | 16µM*
Cc1ccc(S(=O)(=O)N2CCN(Cc3cc(C(C)(C)C)ccc3O)CC2)cc1 | -12% | 3% | -26% | 12 | u | -24%
CCN1C(=O)[C@H]2[C@@H](c3ccc(Cl)cc3)N3C(=O)CN(CC4CC4)C(=O)[C@@]3(C)[C@H]2C1=O | 5% | x | 6% | 21 | u | 1%
Cc1cccc(NC(=O)c2ccc(S(=O)(=O)N3CCCCCC3)cc2)n1 | -11% | -3% | -4% | -70* | 10% | 13µM*
Cc1ccc(C2CCN(C(=S)NC(C)(C)C)C2)cc1 (stereo not drawn) | -12% | 0% | u | -17 | -7% | u
Cc1ccc(CS(=O)(=O)c2ncc(Cl)c(C(=O)Nc3nnc(C(C)C)s3)n2)cc1 | 11µM*! | 2% | 5.8µM*! | -101* | 13µM* | 12µM*
CCN(Cc1ccccc1)S(=O)(=O)c1ccc(C(=O)N(CCCN(C)C)c2nc3ccc(F)cc3s2)cc1 | -106% | 10% | u | -101* | u | -7%
COc1ccccc1NC(=O)c1c(NCc2ccc(C)o2)sc2c1CCCCC2 | -33% | 10% | 5.8µM* | x | u | 6.5µM*
C/C(=N\OCC(=O)NC12CC3CC(CC(C3)C1)C2)c1cc2ccccc2o1 | 2% | 0% | 21µM* | -91* | u | u
COc1ccccc1-n1cc2c([N+](=O)[O-])cc([N+](=O)[O-])cc2n1 | 6% | x | u | -11 | -1% | u
CC1CCCC(N2CCN(S(=O)(=O)c3ccccc3)CC2)C1 (stereo not drawn) | -24% | 0%[0.0935 µM] | -7% | 10 | -1% | u
CCN1CCN(C(=O)C2CCCN(c3ncnc4c3nc3n4CCCCC3)C2)CC1 (stereo not drawn) | -2% | 1% | 4% | 32 | -5% | 1%
CCCCNC(=O)c1nc(C2CCN(S(=O)(=O)c3ccccc3C(F)(F)F)CC2)oc1-c1cccc(C(F)(F)F)c1 | 3% | x | 2% | 7 | -4% | -1%
CCCc1cc(=O)n2[nH]c(NC(=O)c3ccc(C(C)(C)C)cc3)nc2n1 | -24% | 9% | -4% | x | -15% | -4%
Cc1ccsc1CN(C)c1ncnc2ccc(-c3ccoc3)cc12 | -43% | x | x | x | 11µM* | x
O=C(Cn1nnc(-c2cc(C(F)(F)F)cc(C(F)(F)F)c2)n1)NNC(=S)Nc1ccc(Cl)cc1 | -54% | -6% | 4% | -12 | u | u
CCCn1c(-c2ccc(F)cc2)nc2c(NCCN3CCCCC3)nc(C)nc21 | x | 3% | x | x | x | x
O=C(CCS(=O)(=O)c1nc(-c2cccs2)cc(C(F)(F)F)n1)Nc1cc(Br)ccc1O | 6.3µM* | 9% | 0.65µM* | x | 2.5µM* | 1.2µM*
COC(=O)C1(Cc2ccccc2)C=C2C(=C(c3ccccc3)C(=O)C2C)CN1 (stereo not drawn) | x | 6% | x | x | x | x
CCCn1nnnc1NC(=O)c1ccc2ccccc2c1 | 13µM* | 11% | u | 49 | -2% | 18µM*
COc1ccc(Cl)cc1NC(=S)NCCc1ccc(F)cc1 | -20% | 5%[56.1 µM] | u | 4 | -26% | 6%
Cc1ccc(Nc2nnc(SC(C)C(=O)NCC3CCCO3)s2)cc1 (stereo not drawn) | 2% | 0% | u | -7 | -9% | -16%
CC(=O)N1CCC2(CC1)CN(C(=O)Nc1cccc(C#N)c1)C2 | x | x | -1% | x | x | 5%
Cc1cc(Br)c(Oc2cc(NN3CCCCC3)c([N+](=O)[O-])cc2[N+](=O)[O-])c(Br)c1 | -20% | x | -16% | 0 | 2% | 17%
O=C(Nc1ccncc1)c1cc2ccccc2cc1O | -14% | x | u | -88* | 13µM* | 12µM*
CNCCCCOc1ccccc1Cc1ccccc1 | x | 6% | 7.5µM* | x | x | 8.4µM*
COc1ccc(CCNC(=O)c2cnc3ccc(C)cn3c2=O)cc1OC | 0% | 0% | 21µM* | x | -7% | u
Cc1ccc(O)c(NC(=O)CCS(=O)(=O)c2nc(-c3cccs3)cc(C(F)(F)F)n2)c1 | 13µM* | 3% | 2.6µM* | x | 10µM* | 5.8µM*

Screening results deposited in PubChem BioAssay by National Center for Advancing Translational Sciences (NCATS).
